From PubChem BioAssay (Tox21)
Where “and” joins values, the source holds several entries; their conditions need not be identical. Equal entries are not always repeated. Results filed as inconclusive are left out. Some structures have more than one record in an assay (separate samples or runs), and their calls can disagree. Calls of active or inactive are those of the source. Unless noted, the call rests on the fitted dose curve; in most records, active means well fitted curve in the direction sought with a large enough effect in the repeat runs; inconclusive means weak or mixed curves; inactive means no such curve, though single readings can be large; an effect the other way counts as inactive or inconclusive.

What was measured:
[1] = qHTS assay to identify small molecule agonists of the peroxisome proliferator-activated receptor delta (PPARd) signaling pathway - cell viability counter screen (AID 743211); further: nearly all actives have a fitted effect of over 55% in size; further: potency means the concentration at half of the fitted maximal effect
Outline: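 Multiplexed format: after the 2 h room-temperature LiveBLAzer B/G FRET step, CellTiter-Glo was added to the same wells. Luminescence after 30 min gave cell viability; compound exposure was 17 h at 37C.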

[2] = qHTS assay to identify small molecule antagonists of the peroxisome proliferator-activated receptor delta (PPARd) signaling pathway - cell viability counter screen (AID 743213); further: nearly all actives have a fitted effect of over 50% in size; further: potency means the concentration at half of the fitted maximal effect
Outline: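 CellTiter-Glo was added to PPARd-bla HEK293H wells following 17 h compound treatment in the presence of 300 nM L165041. Luminescence was recorded after 30 min at room temperature.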

[3] = qHTS assay to identify small molecule agonists of the farnesoid-X-receptor (FXR) signaling pathway - cell viability counter screen (AID 743218); further: nearly all actives have a fitted effect of over 45% in size; further: potency means the concentration at half of the fitted maximal effect
Outline: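 FXR-UAS-bla HEK 293T cells exposed to compounds for 16 h at 37C. Cytotoxicity read in the same wells by CellTiter-Glo luminescence after 30 min at room temperature, following the beta-lactamase FRET read.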

[4] = target: Bile acid receptor (Homo sapiens) (UniProt Q96RI1); experiment: qHTS assay to identify small molecule agonists of the farnesoid-X-receptor (FXR) signaling pathway (AID 743220; active means well fitted activation curve with a large enough effect in the signal ratio in the repeat runs, not every such curve was filed as active; the % refers to the signal ratio; further: on the % scale 0 is the no-effect control and ±100 the full control effect)
Chain of Bile acid receptor (Homo sapiens) (Q96RI1 whole entry, looked up): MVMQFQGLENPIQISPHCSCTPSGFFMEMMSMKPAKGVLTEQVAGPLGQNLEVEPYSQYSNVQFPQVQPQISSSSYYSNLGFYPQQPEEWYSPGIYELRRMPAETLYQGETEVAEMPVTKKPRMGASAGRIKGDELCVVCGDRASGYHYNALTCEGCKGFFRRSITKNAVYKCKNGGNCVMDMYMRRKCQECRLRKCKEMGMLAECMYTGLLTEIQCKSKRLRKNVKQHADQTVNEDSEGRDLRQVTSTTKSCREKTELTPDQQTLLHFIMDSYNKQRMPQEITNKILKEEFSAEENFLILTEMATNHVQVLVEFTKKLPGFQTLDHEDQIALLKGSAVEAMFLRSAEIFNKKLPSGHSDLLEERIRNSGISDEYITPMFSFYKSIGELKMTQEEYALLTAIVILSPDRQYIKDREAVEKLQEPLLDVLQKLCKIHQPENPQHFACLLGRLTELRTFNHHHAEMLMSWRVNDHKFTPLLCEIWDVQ
Outline: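 Beta-lactamase reporter under UAS control in GeneBLAzer FXR HEK 293T cells (5000/well) measured with LiveBLAzer FRET substrate after 2 h at room temperature. Compound exposure lasted 16 h at 37C.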

[5] = qHTS assay to identify small molecule antagonists of the farnesoid-X-receptor (FXR) signaling pathway - cell viability counter screen (AID 743221; active means well fitted cell-killing curve with a large enough effect in the repeat runs, not every such curve was filed as active; further: nearly all actives have a fitted effect of over 50% in size; further: potency means the concentration at half of the fitted maximal effect)
Outline: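 CellTiter-Glo, 30 min RT, luminescence; same wells as the LiveBLAzer FRET read. Cells: FXR-UAS-bla HEK 293T. Treatment: compound with chenodeoxycholic acid 50 uM final, 16 h at 37 C.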

[6] = qHTS assay to identify small molecule agonists of the vitamin D receptor (VDR) signaling pathway - cell viability counter screen (AID 743224); further: nearly all actives have a fitted effect of over 50% in size; further: potency means the concentration at half of the fitted maximal effect
Outline: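 VDR-bla cells, 4 h after plating, exposed to compounds for 16 h at 37C; viability then read in the same wells as CellTiter-Glo luminescence after 30 min at room temperature, following the bla FRET read.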

[7] = qHTS assay to identify small molecule agonists of the NFkB signaling pathway (AID 1159509; active means well fitted curve in the direction sought with a large enough effect in the signal ratio in the repeat runs, not every such curve was filed as active; the % refers to the signal ratio; further: series mostly up to about 61 µM; on the % scale 0 is the no-effect control and ±100 the full control effect)
Outline: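 NFkB-bla ME-180 cells carry a beta-lactamase reporter under an NF-kB response element. They were plated overnight, then exposed to compounds for 5 h at 37 C. Read-out is LiveBLAzer FRET after 1.5 hr at room temperature (405 nm excitation; 460/530 nm emission).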

[8] = qHTS assay to identify small molecule agonists of the NFkB signaling pathway - cell viability counter screen (AID 1159515; calls by dose curve; further: series mostly up to about 61 µM; on the % scale 0 is the no-effect control and ±100 the full control effect; nearly all actives have a fitted effect of over 55% in size)
Outline: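 NFkB-bla ME-180 cells, 2,000/well, plated overnight at 37 C; compound added for 5 hr at 37 C. Viability read in the same wells as the bla reporter, by CellTiter-Glo luminescence after 30 min at room temperature.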

[9] = qHTS assay to identify small molecule antagonists of the retinoid-related orphan receptor gamma (ROR-gamma) signaling pathway - cell viability counter screen (AID 1159520); further: nearly all actives have a fitted effect of over 50% in size; further: potency means the concentration at half of the fitted maximal effect
Outline: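 Cytotoxicity was read from cellular ATP (CellTiter-Glo luminescence) after 16 hr at 37 C with 1 uM doxycycline induction. The inducer was added 2 hr after compound transfer to Tet-on ROR gamma CHO cells.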

[10] = target: Nuclear receptor ROR-gamma (Homo sapiens) (UniProt P51449); experiment: qHTS assay to identify small molecule antagonists of the retinoid-related orphan receptor gamma (ROR-gamma) signaling pathway (AID 1159521; further: nearly all actives have a fitted effect of over 50% in size; further: potency means the concentration at half of the fitted maximal effect)
Outline: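 Readout: ONE-Glo luciferase luminescence, 30 min at room temperature. System: Tet-on RORγ CHO, RORE-LUC. Sequence: compound 2 h, doxycycline 1 uM final, 16 h at 37 C.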

[11] = qHTS assay to identify small molecule agonists of the AP-1 signaling pathway - cell viability counter screen (AID 1159525; calls by dose curve; further: nearly all actives have a fitted effect of over 55% in size)
Outline: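 Luminescent ATP readout (Cell Titer Glo, 30 min RT), normalised to DMSO and tetra n-octyl ammonium bromide controls. Cells were ME-180 AP-1-bla in 0.5% dialyzed FBS Opti-MEM, with a 5 h, 37 °C compound exposure.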

[12] = qHTS assay to identify small molecule agonists of the AP-1 signaling pathway (AID 1159526; calls by dose curve; further: on the % scale 0 is the no-effect control and ±100 the full control effect)
[13] = target: Peroxisome proliferator-activated receptor delta (Homo sapiens) (UniProt Q03181); experiment: qHTS assay to identify small molecule agonists of the peroxisome proliferator-activated receptor delta (PPARd) signaling pathway (AID 743212; calls by dose curve; further: on the % scale 0 is the no-effect control and ±100 the full control effect)
Chain of Peroxisome proliferator-activated receptor delta (Homo sapiens) (Q03181 whole entry, looked up): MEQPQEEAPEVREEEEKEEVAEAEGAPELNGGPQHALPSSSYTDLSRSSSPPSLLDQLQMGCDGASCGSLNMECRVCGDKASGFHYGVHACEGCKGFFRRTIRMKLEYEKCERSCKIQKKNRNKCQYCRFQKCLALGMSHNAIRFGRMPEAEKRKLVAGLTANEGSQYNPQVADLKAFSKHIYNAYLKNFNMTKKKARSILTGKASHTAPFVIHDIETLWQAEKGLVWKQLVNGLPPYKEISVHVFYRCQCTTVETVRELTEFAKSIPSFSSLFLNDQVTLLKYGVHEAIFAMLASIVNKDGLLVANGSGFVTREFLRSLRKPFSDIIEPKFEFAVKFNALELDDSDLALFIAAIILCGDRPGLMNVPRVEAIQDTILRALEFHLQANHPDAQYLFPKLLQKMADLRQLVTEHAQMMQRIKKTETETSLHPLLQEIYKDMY
Outline: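 HEK293H PPARd-bla cells; 5 h preincubation 37 C/5% CO2; compound (DMSO) 37 C; LiveBLAzer B/G FRET substrate 2 h RT; fluorescence intensity.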

[14] = qHTS assay to identify small molecule antagonists of the vitamin D receptor (VDR) signaling pathway - cell viability counter screen (AID 743225); further: nearly all actives have a fitted effect of over 50% in size; further: potency means the concentration at half of the fitted maximal effect
Outline: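 Cytotoxicity toward the VDR-bla HEK 293T line was scored by ATP-based CellTiter-Glo luminescence, read in the wells already used for the beta-lactamase readout after 16 h compound treatment under 3 nM 1-alpha,25-dihydroxyvitamin D3 stimulation.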

[15] = qHTS assay to identify small molecule agonists of the endoplasmic reticulum stress response signaling pathway (AID 1159516; active means well fitted activation curve with a large enough effect in the signal ratio in the repeat runs, not every such curve was filed as active; the % refers to the signal ratio; further: on the % scale 0 is the no-effect control and ±100 the full control effect)
Outline: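 CellSensor ESRE-bla HeLa cells, 1,500 per well, plated overnight, then exposed to compounds for 5 hr at 37 C. Beta-lactamase reporter read with LiveBLAzer B/G FRET substrate after 2 hr at room temperature, 405 nm excitation, 460 and 530 nm emission.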

[16] = qHTS assay to identify small molecule agonists of the endoplasmic reticulum stress response signaling pathway - cell viability counter screen (AID 1159517; calls by dose curve; further: nearly all actives have a fitted effect of over 50% in size; further: potency means the concentration at half of the fitted maximal effect)
Outline: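 HeLa cells carrying an ESRE-driven beta-lactamase reporter receive compound for 5 hr at 37 C. Cell viability is then gauged with CellTiter-Glo by luminescence, 30 min at room temperature.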

[17] = target: Peroxisome proliferator-activated receptor delta (Homo sapiens) (UniProt Q03181); experiment: qHTS assay to identify small molecule antagonists of the peroxisome proliferator-activated receptor delta (PPARd) signaling pathway (AID 743215; active means well fitted inhibition curve with a large enough effect in the signal ratio in the repeat runs, not every such curve was filed as active; the % refers to the signal ratio)
Outline: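 PPARd-bla HEK293H cells (UAS-bla reporter) preincubated 5 h, then given compound plus 300 nM final L165041 agonist for 17 h at 37 C. Beta-lactamase activity read by LiveBLAzer B/G FRET substrate fluorescence after 2 h at room temperature.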

[18] = target: Bile acid receptor (Homo sapiens) (UniProt Q96RI1); experiment: qHTS assay to identify small molecule antagonists of the farnesoid-X-receptor (FXR) signaling pathway (AID 743217; active means well fitted inhibition curve with a large enough effect in the signal ratio in the repeat runs, not every such curve was filed as active; the % refers to the signal ratio; further: on the % scale 0 is the no-effect control and ±100 the full control effect)
Outline: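 FXR-UAS-bla HEK 293T cells (beta-lactamase reporter) given compound plus chenodeoxycholic acid (50 uM final), 16 h at 37C. LiveBLAzer B/G FRET substrate added for 2 h at room temperature; fluorescence read.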

[19] = target: Vitamin D3 receptor (Homo sapiens) (UniProt P11473); experiment: qHTS assay to identify small molecule agonists of the vitamin D receptor (VDR) signaling pathway (AID 743222; calls by dose curve; further: on the % scale 0 is the no-effect control and ±100 the full control effect)
Chain of Vitamin D3 receptor (Homo sapiens) (P11473 whole entry, looked up): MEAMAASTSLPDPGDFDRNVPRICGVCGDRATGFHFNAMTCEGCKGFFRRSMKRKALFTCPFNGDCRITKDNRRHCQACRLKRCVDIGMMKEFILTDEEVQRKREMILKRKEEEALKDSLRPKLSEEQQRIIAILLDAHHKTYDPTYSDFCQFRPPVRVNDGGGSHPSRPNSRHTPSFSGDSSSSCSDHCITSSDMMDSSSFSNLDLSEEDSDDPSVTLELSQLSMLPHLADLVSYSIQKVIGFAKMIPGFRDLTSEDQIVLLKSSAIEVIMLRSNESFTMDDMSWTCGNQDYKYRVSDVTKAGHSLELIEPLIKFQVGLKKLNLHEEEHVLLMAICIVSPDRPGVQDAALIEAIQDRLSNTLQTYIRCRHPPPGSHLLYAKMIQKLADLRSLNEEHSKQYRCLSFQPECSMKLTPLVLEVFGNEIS
Outline: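 VDR-bla cells plated 4 h at 37 C, then exposed to compounds for 16 h at 37 C. Beta-lactamase reporter activity measured by fluorescence after 2 h room-temperature loading with LiveBLAzer B/G FRET substrate.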

[20] = target: Vitamin D3 receptor (Homo sapiens) (UniProt P11473); experiment: qHTS assay to identify small molecule antagonists of the vitamin D receptor (VDR) signaling pathway (AID 743223; active means well fitted inhibition curve with a large enough effect in the signal ratio in the repeat runs, not every such curve was filed as active; the % refers to the signal ratio; further: on the % scale 0 is the no-effect control and ±100 the full control effect)
Outline: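 After VDR-bla cells are plated and left 4 h at 37C, DMSO-dissolved compounds and 3 nM (final) calcitriol agonist are added. Incubation continues 16 h at 37C; FRET beta-lactamase substrate then develops 2 h at room temperature.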

O=C(Nc1ccc([N+](=O)[O-])cc1Cl)c1cc(Cl)ccc1O
inactive: outcome [4] | outcome [7] | Potency [8] | Potency [10] | viability change, negative = cytotoxic [11] 2.04% [at 15.8 µM] | activation [12] 4.2% [at 15.8 µM]
active: Potency [1] 219 nM and 259 nM | Potency [2] 1.64 µM | Potency [3] 1.38 µM and 1.16 µM | Potency [5] 3.26 µM | Potency [6] 549 nM and 651 nM | Potency [9] 1.54 µM and 920 nM

CC(C)=CCCC(C)CCO (centres undefined)
inactive: outcome [13] | Potency [2] | Potency [3] | Potency [6] | Potency [14] | outcome [7] | Potency [8] | Potency [15] | Potency [16] | Potency [10] | outcome [12]

CCOC(=O)C(C#N)=C(c1ccccc1)c1ccccc1
inactive: Potency [1] | outcome [13] | Potency [2] | Potency [17] | Potency [18] | Potency [3] | outcome [4] | Potency [5] | Potency [6] | Potency [14] | outcome [7] | Potency [8] | Potency [15] | Potency [16] | Potency [9] | outcome [12]

CCCCC(CC)COCC1CO1 (centres undefined)
inactive: Potency [2] | Potency [3] | outcome [19] | outcome [20] | Potency [6] | Potency [14] | outcome [7] | Potency [8] | Potency [15] | Potency [16] | Potency [10] | Potency [11] | outcome [12]

Nc1ccc(S(=O)(=O)Nc2cnc3ccccc3n2)cc1
inactive: Potency [1] | Potency [2] | Potency [3] | outcome [19] | outcome [20] | Potency [6] | Potency [14] | outcome [7] | Potency [8] | Potency [15] | Potency [16] | Potency [10] | Potency [11] | outcome [12]

O=P(O)(O)O
inactive: Potency [1] | Potency [2] | Potency [18] | Potency [3] | outcome [4] | outcome [19] | outcome [20] | Potency [6] | outcome [7] | Potency [8] | Potency [15] | Potency [16] | Potency [10] | outcome [12]
inactive and 5.49 µM (active): Potency [14]

CN(C)C(=N)N=C(N)N
inactive: Potency [1] | Potency [2] | Potency [3] | Potency [5] | Potency [6] | Potency [14] | outcome [7] | Potency [8] | Potency [15] | Potency [16] | outcome [12]

C=CC(C)(CCC=C(C)C)OC(C)=O (centres undefined)
inactive: Potency [1] | outcome [13] | Potency [2] | Potency [17] | Potency [18] | Potency [3] | outcome [4] | Potency [5] | outcome [19] | outcome [20] | Potency [6] | Potency [14] | outcome [7] | Potency [8] | Potency [15] | Potency [16] | Potency [10] | Potency [11] | outcome [12]

O=CCCCC=O
active: Potency [16] 54.9 µM | Potency [9] 61.1 µM
29.6 µM (active) and inactive: Potency [10]
inactive: Potency [1] | outcome [13] | Potency [2] | Potency [17] | Potency [18] | Potency [3] | outcome [4] | outcome [19] | outcome [20] | Potency [6] | Potency [14] | outcome [7] | Potency [8] | Potency [11] | outcome [12]

C[C@]12CC[C@H]3[C@@H](CCC4=CC(=O)CC[C@@]43C)[C@@H]1CC[C@@H]2C(=O)CO
active: Potency [10] 27.3 µM
inactive: Potency [1] | outcome [13] | Potency [2] | Potency [3] | Potency [5] | outcome [19] | Potency [6] | Potency [14] | outcome [7] | Potency [15] | Potency [16] | Potency [9] | Potency [11] | outcome [12]

O=C1OC2(c3cc(Br)c(O)c(Br)c3Oc3c2cc(Br)c(O)c3Br)c2c(Cl)c(Cl)c(Cl)c(Cl)c21
inactive: Potency [2] | Potency [17] | Potency [3] | Potency [6] | Potency [14] | outcome [7] | Potency [8] | Potency [16] | Potency [9] | Potency [11] | outcome [12]

CCCCNS(=O)(=O)c1ccccc1
inactive: Potency [1] | Potency [2] | Potency [18] | Potency [3] | outcome [4] | Potency [5] | outcome [19] | outcome [20] | Potency [6] | Potency [14] | outcome [7] | Potency [8] | Potency [15] | Potency [16] | Potency [10] | Potency [11] | outcome [12]

CC(C)CC(C)(O)C#CC(C)(O)CC(C)C (centres undefined)
inactive: Potency [1] | Potency [2] | Potency [3] | Potency [5] | outcome [19] | outcome [20] | Potency [6] | Potency [14] | outcome [7] | Potency [8] | Potency [15] | Potency [16] | Potency [10] | Potency [11] | outcome [12]

NNc1ccc(C(=O)O)cc1
inactive: outcome [13] | Potency [2] | Potency [17] | Potency [3] | outcome [19] | outcome [20] | Potency [6] | Potency [14] | outcome [7] | Potency [8] | Potency [15] | Potency [16] | Potency [10] | outcome [12]

O=C=Nc1ccc(Cc2ccc(N=C=O)cc2)cc1
inactive: outcome [13] | Potency [2] | Potency [17] | Potency [18] | Potency [3] | outcome [4] | outcome [19] | outcome [20] | Potency [6] | Potency [14] | outcome [7] | Potency [8] | Potency [16] | Potency [10] | outcome [12]

c1cc(N(CC2CO2)CC2CO2)ccc1OCC1CO1 (centres undefined)
active: Potency [10] 54.5 µM and 61.1 µM
inactive: Potency [2] | Potency [5] | Potency [6] | Potency [14] | outcome [7] | Potency [8] | Potency [15] | Potency [16] | Potency [11] | outcome [12]

COc1cc([C@@H]2c3cc4c(cc3[C@H](O)[C@H]3COC(=O)[C@H]23)OCO4)cc(OC)c1OC
inactive: Potency [1] | Potency [17] | Potency [3] | Potency [5] | outcome [19] | Potency [6] | Potency [14] | outcome [7] | Potency [8] | Potency [16] | Potency [9] | Potency [11]
active: Potency [10] 0.0306 µM

O=C(OCc1ccccc1)c1ccccc1O
inactive: Potency [1] | outcome [13] | Potency [5] | outcome [19] | outcome [20] | Potency [6] | Potency [14] | outcome [7] | Potency [8] | Potency [15] | Potency [16] | Potency [10] | Potency [11] | outcome [12]
